Test results from PubChem BioAssay (NCI).
About 83,000 compounds went through this panel and 20% of them were active in at least one assay; those are over-represented in the sample as a whole.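 Treatment: one concentration, 48 hours, 96-well format. Scoring: percent growth, with anything below 10 considered active.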 A number with no mark means an inactive call. Active and inactive are the calls of the source.

Assays:
Test in all cases: NCI-60 one-dose screen, 48 h (100 = growth as untreated, 0 = no growth, -100 = all killed)
Conditions in all cases: 10 µM unless noted
SK-MEL-2 melanoma = test system: SK-MEL-2 melanoma
EKVX NSCLC = test system: EKVX NSCLC
SN12C renal = test system: SN12C renal
UO-31 renal = test system: UO-31 renal
TK-10 renal = test system: TK-10 renal
ACHN renal = test system: ACHN renal
CAKI-1 renal = test system: CAKI-1 renal
A498 renal = test system: A498 renal
CCRF-CEM leukemia = test system: CCRF-CEM leukemia
MOLT-4 leukemia = test system: MOLT-4 leukemia
SR leukemia = test system: SR leukemia
RPMI-8226 leukemia = test system: RPMI-8226 leukemia
OVCAR-8 ovarian = test system: OVCAR-8 ovarian
OVCAR-5 ovarian = test system: OVCAR-5 ovarian
OVCAR-4 ovarian = test system: OVCAR-4 ovarian
SK-OV-3 ovarian = test system: SK-OV-3 ovarian
IGROV1 ovarian = test system: IGROV1 ovarian
OVCAR-3 ovarian = test system: OVCAR-3 ovarian
HS 578T breast = test system: HS 578T breast
NCI/ADR-RES ovarian = test system: NCI/ADR-RES ovarian

| SMILES | growth (SK-MEL-2 melanoma) | growth (EKVX NSCLC) | growth (SN12C renal) | growth (UO-31 renal) | growth (TK-10 renal) | growth (ACHN renal) | growth (CAKI-1 renal) | growth (A498 renal) | growth (CCRF-CEM leukemia) | growth (MOLT-4 leukemia) | growth (SR leukemia) | growth (RPMI-8226 leukemia) | growth (OVCAR-8 ovarian) | growth (OVCAR-5 ovarian) | growth (OVCAR-4 ovarian) | growth (SK-OV-3 ovarian) | growth (IGROV1 ovarian) | growth (OVCAR-3 ovarian) | growth (HS 578T breast) | growth (NCI/ADR-RES ovarian) |
| --- | --- | --- | --- | --- | --- | --- | --- | --- | --- | --- | --- | --- | --- | --- | --- | --- | --- | --- | --- | --- |
| COc1cccc(NC(=O)c2cccc(C3CCc4c(cc(OC)c(OC)c4OC)O3)c2)c1 (stereo not given) | 65.5% | 69.1% | 55.2% | 34.5% | 74.5% | 66.8% | 80.3% | 30.2% | 22.1% | 7.7% (active) | 35.7% | 28.4% | 54.5% | 81.8% | 56.7% | 71.7% | 65.6% | 81.1% | 86.6% | 55.9% |
| C=NNc1ccccc1 | 123% | 92.8% | 89.6% | 71% | 127% | 78% | 84.1% | 77.1% | 71.5% | 105% | 74% | 97.6% | 95.1% | 109% | 102% | 102% | 88.7% | 102% | 97.7% | 84.4% |
| COc1ncc2cc1NS(=O)(=O)c1cccc(c1)C(=O)NCC1=CC=C(S1)c1ncnc3c1SC2=C3C | -33.2% (active) | -15.6% (active) | 5.73% (active) | -12.9% (active) | -6.51% (active) | -13.7% (active) | -26.1% (active) | -67.2% (active) | -0.78% (active) | -20.2% (active) | -3.91% (active) | -31.3% (active) | 20.6% | -26.2% (active) | -24.1% (active) | 5.33% (active) | -24.5% (active) | -73.1% (active) | 12.7% | 10.6% |
| Cc1ccc(Nc2nc(-c3ccc(F)cc3)c(C#N)c(=O)n2C)cc1 | 70.8% | 54.6% | 62.9% | 44.8% | 55.4% | 63% | 59.3% | 42.7% | 98.8% | 81.5% | 62.3% | 89.4% | 67.3% | 63.4% | 51% | 60.1% | 67.5% | 61.5% | 44.8% | 76.2% |
| O=C1CCCc2nc3sc4c(=O)n(-c5ccccc5Cl)nnc4c3cc21 | 95.2% | 91.7% | 90.4% | 92.4% | 95% | 107% | 97.6% | 95.5% | 85.1% | 98.2% | 87.8% | 87.6% | 92.2% | 100% | 105% | 107% | 99.9% | 114% | 99% | 103% |
| O=C1OCC2=C1C(c1cccc(C(F)(F)F)c1)c1cc3c(cc1N2CCO)OCO3 (stereo not given) | 24% | 49.7% | 46.8% | 47.3% | 60.8% | 42.8% | 26.8% | 20.9% | 7.82% (active) | 20% | 15.7% | 21% | 23.3% | 55% | 58.1% | 27.9% | 37.2% | -5.02% (active) | 31.4% | 25% |
| CC(C)c1ccc(NC(=O)Nc2ccc(NC(=O)c3ccccc3N)cc2)cc1 | 45.3% | 48.2% | 91.6% | 20.5% | 65.5% | 29.6% | 70.7% | 49.6% | 29% | 19.2% | 17.9% | -0.137% (active) | 61.5% | 60.5% | 59.4% | 46.8% | 72.6% | 49% | -3.9% (active) | 89.5% |
| C#CC#CC#CC#CC#CC#CC#CC#CC[C@H]1OC[C@@H](COC(=O)O[C@@H](C(=O)O[C@H]2C[C@@]3(O)[C@@H](OC(=O)c4ccccc4)[C@@H]4[C@]5(OC(C)=O)CO[C@@H]5C[C@H](O)[C@@]4(C)C(=O)[C@H](OC(C)=O)C(=C2C)C3(C)C)[C@@H](NC(=O)c2ccccc2)c2ccccc2)O1 | 76.2% | 75.4% | 50.2% | 102% | 86.5% | 89.9% | 79.6% | 45.4% | 36.2% | 42.5% | 25.9% | 26% | 59.7% | 47% | 68.3% | 61.7% | 49.2% | 22.6% | 44.3% | 108% |
| O=C1/C=C/[C@@H](O)[C@@H]2C[C@@H](O)C[C@H]2/C=C/CCC[C@H](CCOCc2ccccc2)O1 | -24.1% (active) | 1.3% (active) | 10.6% | 12.2% | -17.6% (active) | 5.36% (active) | -28.2% (active) | -28.5% (active) | 27.5% | 7.56% (active) | -7.43% (active) | 11.5% | 9.04% (active) | 8.12% (active) | 25.8% | 31.3% | 15.1% | -45.8% (active) | 23.8% | 6.93% (active) |
| CCCCCCCCn1ccc2cc(NC(=O)Cn3cc(CN4CCCCCC4)nn3)ccc21 | -66.6% (active) | 74.1% | 23% | -87.6% (active) | 71.4% | -36% (active) | -39.9% (active) | 88.9% | 1.06% (active) | -27.5% (active) | -13.1% (active) | -9.08% (active) | 30% | 35.6% | 51% | 97.6% | 52.2% | 10.1% | 65.7% | 55.1% |
| COc1cc(/C=C2\CN(S(=O)(=O)c3ccc(C)cc3)C/C(=C\c3cc(CN4CCCCC4)c(O)c(OC)c3)C2=O)cc(CN2CCCCC2)c1O | -73.7% (active) | -81% (active) | -76.5% (active) | -89.1% (active) | -93.4% (active) | -98.9% (active) | -89% (active) | 90% | -6.3% (active) | -23.7% (active) | -14.6% (active) | -39.3% (active) | -66.4% (active) | -86.5% (active) | -72.7% (active) | 115% | -67% (active) | -89.4% (active) | -33.4% (active) | -47.2% (active) |
| COc1cc2c3c(n(CCCCNCCCn4c5c(c6cc(OC)c(OC)cc6c4=O)C(=O)c4cc6c(cc4-5)OCO6)c(=O)c2cc1OC)-c1cc2c(cc1C3=O)OCO2 | 114% | 90.3% | 102% | 84.1% | 100% | 95% | 93.3% | 103% | 101% | 96.5% | 66.6% | 105% | 101% | 98.6% | 102% | 96.3% | 95% | 98.7% | 104% | 98.6% |
| N#Cc1c(Nc2ccc(F)cc2)n[nH]c1-c1cccs1 | 117% | 92.6% | 89.5% | 74.1% | 135% | 88.4% | 88.9% | 103% | 100% | 103% | 107% | 97.3% | 105% | 100% | 92% | 115% | 71.8% | 109% | 101% | 100% |
| CC(C)[C@@]12C[C@@H](OC(=O)COC(=O)c3ccccc3)[C@@](C)(O1)[C@@H]1CC[C@@H](C)[C@H]1[C@@H]2OC(=O)/C=C/c1ccccc1 | 103% | 81.8% | 31% | -78.1% (active) | 88.9% | -13.4% (active) | 5.14% (active) | -76.6% (active) | 87% | 80.8% | 78.6% | 85.3% | 31.7% | 95.7% | 87.2% | 88.1% | 114% | 94.8% | -14.4% (active) | 25.2% |
